{"source": "paper PMC11062922", "about": "(Nature Chemical Biology, 2023)", "parameters_in_all_cases": "species or system human, MV4-11 + K-562 + COLO205 + SK-N-BE2 + OVCAR-8", "key": {"ADRBK1": {"tested_on": "ADRBK1", "settings": "read-out: apparent Kd, compound concentrations: 100 nM and 1000 nM (sheet 'Samples'), n = 1"}, "FLT3": {"tested_on": "FLT3", "settings": "read-out: apparent Kd; compound concentrations: 100 nM and 1000 nM (sheet 'Samples'), CATDS: 0.11498835622255001; n = 1"}, "FRK": {"tested_on": "FRK", "settings": "read-out: apparent Kd; compound concentrations: 100 nM and 1000 nM (sheet 'Samples'), CATDS: 9.2307505689948E-2; n = 1"}, "MAP2K5": {"tested_on": "MAP2K5", "settings": "read-out: apparent Kd; compound concentrations: 100 nM and 1000 nM (sheet 'Samples'), CATDS: 0.380124521697633; n = 1"}, "PDGFRB": {"tested_on": "PDGFRB", "settings": "read-out: apparent Kd; compound concentrations: 100 nM and 1000 nM (sheet 'Samples'), CATDS: 7.8407173450410803E-2; n = 1"}, "PRKCZ": {"tested_on": "PRKCZ", "settings": "read-out: apparent Kd; compound concentrations: 100 nM and 1000 nM (sheet 'Samples'), CATDS: 7.7148514104913996E-2; n = 1"}, "PTK6": {"tested_on": "PTK6", "settings": "read-out: apparent Kd; compound concentrations: 100 nM and 1000 nM (sheet 'Samples'), CATDS: 7.5013295148623801E-2; n = 1"}, "RIPK2": {"tested_on": "RIPK2", "settings": "read-out: apparent Kd; compound concentrations: 100 nM and 1000 nM (sheet 'Samples'), CATDS: 9.6327273582125797E-2; n = 1"}, "RIPK3": {"tested_on": "RIPK3", "settings": "read-out: apparent Kd; compound concentrations: 100 nM and 1000 nM (sheet 'Samples'), CATDS: 0.614198823590974; n = 1"}, "ZAK": {"tested_on": "ZAK", "settings": "read-out: apparent Kd; compound concentrations: 100 nM and 1000 nM (sheet 'Samples'), CATDS: 7.8640349215909094E-2; n = 1"}, "AKT1": {"tested_on": "AKT1", "settings": "read-out: apparent Kd, compound concentrations: 100 nM and 1000 nM (sheet 'Samples'), n = 1"}, "AKT2": {"tested_on": "AKT2", "settings": "read-out: apparent Kd, compound concentrations: 100 nM and 1000 nM (sheet 'Samples'), n = 1"}, "CDK10": {"tested_on": "CDK10", "settings": "read-out: apparent Kd; compound concentrations: 100 nM and 1000 nM (sheet 'Samples'), CATDS: 0.51704029448555699; n = 1"}, "CDK6": {"tested_on": "CDK6", "settings": "read-out: apparent Kd; compound concentrations: 100 nM and 1000 nM (sheet 'Samples'), CATDS: 0.20931890266427899; n = 1"}, "AGPS": {"tested_on": "AGPS", "settings": "read-out: apparent Kd; compound concentrations: 100 nM and 1000 nM (sheet 'Samples'), CATDS: 0.49272906791281001; n = 1"}, "NNT": {"tested_on": "NNT", "settings": "read-out: apparent Kd, compound concentrations: 100 nM and 1000 nM (sheet 'Samples'), n = 1"}, "AGK": {"tested_on": "AGK", "settings": "read-out: apparent Kd; compound concentrations: 100 nM and 1000 nM (sheet 'Samples'), CATDS: 6.7196554082181503E-2; n = 1"}, "CDK17": {"tested_on": "CDK17", "settings": "read-out: apparent Kd; compound concentrations: 100 nM and 1000 nM (sheet 'Samples'), CATDS: 6.2311196568293398E-2; n = 1"}, "CLK4": {"tested_on": "CLK4", "settings": "read-out: apparent Kd; compound concentrations: 100 nM and 1000 nM (sheet 'Samples'), CATDS: 7.8018331182730397E-2; n = 1"}, "MAP2K1": {"tested_on": "MAP2K1", "settings": "read-out: apparent Kd, compound concentrations: 100 nM and 1000 nM (sheet 'Samples'), n = 1"}, "MAP2K2": {"tested_on": "MAP2K2", "settings": "read-out: apparent Kd, compound concentrations: 100 nM and 1000 nM (sheet 'Samples'), n = 1"}, "MAPKAPK2": {"tested_on": "MAPKAPK2", "settings": "read-out: apparent Kd; compound concentrations: 100 nM and 1000 nM (sheet 'Samples'), CATDS: 7.7313280603985193E-2; n = 1"}, "NQO1": {"tested_on": "NQO1", "settings": "read-out: apparent Kd; compound concentrations: 100 nM and 1000 nM (sheet 'Samples'), CATDS: 0.112965714749218; n = 1"}, "PIP4K2C": {"tested_on": "PIP4K2C", "settings": "read-out: apparent Kd; compound concentrations: 100 nM and 1000 nM (sheet 'Samples'), CATDS: 6.1582136800339998E-2; n = 1"}, "PRKAG2": {"tested_on": "PRKAG2", "settings": "read-out: apparent Kd; compound concentrations: 100 nM and 1000 nM (sheet 'Samples'), CATDS: 7.1492957845938399E-2; n = 1"}, "TNIK": {"tested_on": "TNIK", "settings": "read-out: apparent Kd; compound concentrations: 100 nM and 1000 nM (sheet 'Samples'), CATDS: 6.4996238797789693E-2; n = 1"}, "VDAC3": {"tested_on": "VDAC3", "settings": "read-out: apparent Kd; compound concentrations: 100 nM and 1000 nM (sheet 'Samples'), CATDS: 6.7332646365255294E-2; n = 1"}, "ERBB3": {"tested_on": "ERBB3", "settings": "read-out: apparent Kd; compound concentrations: 100 nM and 1000 nM (sheet 'Samples'), CATDS: 0.13947545743424; n = 1"}, "NQO2": {"tested_on": "NQO2", "settings": "read-out: apparent Kd; compound concentrations: 100 nM and 1000 nM (sheet 'Samples'), CATDS: 0.16308472458482501; n = 1"}}, "note": "Read-outs that look alike come from different tables or passages of the source."}
{"smiles": "CNC(=O)c1ccc2c(c1)ncn2-c1ccc(CC(=O)OC(C)(C)C)cc1", "note": "[GSK840]", "values": [{"measurement": "potency estimated from few doses", "setting": "ADRBK1; CATDS: 7.1088636568514996E-2", "value": 2020, "unit": "nM"}, {"measurement": "potency estimated from few doses", "setting": "FLT3", "value": 469, "unit": "nM"}, {"measurement": "potency estimated from few doses", "setting": "FRK", "value": 857, "unit": "nM"}, {"measurement": "potency estimated from few doses", "setting": "MAP2K5", "value": 12.1, "unit": "nM"}, {"measurement": "potency estimated from few doses", "setting": "PDGFRB", "value": 1420, "unit": "nM"}, {"measurement": "potency estimated from few doses", "setting": "PRKCZ", "value": 1500, "unit": "nM"}, {"measurement": "potency estimated from few doses", "setting": "PTK6", "value": 1650, "unit": "nM"}, {"measurement": "potency estimated from few doses", "setting": "RIPK2", "value": 759, "unit": "nM"}, {"measurement": "potency estimated from few doses", "setting": "RIPK3", "value": 4.67, "unit": "nM"}, {"measurement": "potency estimated from few doses", "setting": "ZAK", "value": 1400, "unit": "nM"}]}
{"smiles": "Cc1cc(Cl)cc2c1NC(=O)C2=NNc1ccc(S(N)(=O)=O)cc1", "note": "[GW279320X]", "values": [{"measurement": "potency estimated from few doses", "setting": "AKT1; CATDS: 0.213173393679812", "value": 1720, "unit": "nM"}, {"measurement": "potency estimated from few doses", "setting": "AKT2; CATDS: 0.21750959040308801", "value": 1630, "unit": "nM"}, {"measurement": "potency estimated from few doses", "setting": "CDK10", "value": 316, "unit": "nM"}, {"measurement": "potency estimated from few doses", "setting": "CDK6", "value": 1810, "unit": "nM"}]}
{"smiles": "Cc1cc(O)cc(C)c1/C=C/c1cncc(C(=O)N(C)C)c1", "note": "[GW427984X]", "values": [{"measurement": "potency estimated from few doses", "setting": "AGPS", "value": 1860, "unit": "nM"}, {"measurement": "potency estimated from few doses", "setting": "NNT; CATDS: 0.50748873234437097", "value": 1750, "unit": "nM"}]}
{"smiles": "Cc1nnc(-c2ccc(C)c(-c3ccc(C(=O)NCc4ccc(Cl)cc4)cc3)c2)o1", "note": "[GW708893X]", "values": [{"measurement": "potency estimated from few doses", "setting": "AGK", "value": 1820, "unit": "nM"}, {"measurement": "potency estimated from few doses", "setting": "AKT1; CATDS: 5.9892362604304798E-2", "value": 2380, "unit": "nM"}, {"measurement": "potency estimated from few doses", "setting": "AKT2; CATDS: 8.2030939692010002E-2", "value": 1220, "unit": "nM"}, {"measurement": "potency estimated from few doses", "setting": "CDK17", "value": 2160, "unit": "nM"}, {"measurement": "potency estimated from few doses", "setting": "CLK4", "value": 1340, "unit": "nM"}, {"measurement": "potency estimated from few doses", "setting": "MAP2K1; CATDS: 7.0817886716783296E-2", "value": 1630, "unit": "nM"}, {"measurement": "potency estimated from few doses", "setting": "MAP2K2; CATDS: 8.1065909718248605E-2", "value": 1250, "unit": "nM"}, {"measurement": "potency estimated from few doses", "setting": "MAPKAPK2", "value": 1370, "unit": "nM"}, {"measurement": "potency estimated from few doses", "setting": "NNT; CATDS: 6.8216764859784895E-2", "value": 1760, "unit": "nM"}, {"measurement": "potency estimated from few doses", "setting": "NQO1", "value": 726, "unit": "nM"}, {"measurement": "potency estimated from few doses", "setting": "PIP4K2C", "value": 2220, "unit": "nM"}, {"measurement": "potency estimated from few doses", "setting": "PRKAG2", "value": 1590, "unit": "nM"}, {"measurement": "potency estimated from few doses", "setting": "TNIK", "value": 1960, "unit": "nM"}, {"measurement": "potency estimated from few doses", "setting": "VDAC3", "value": 1810, "unit": "nM"}]}
{"smiles": "Cn1c(=O)c(F)c(Nc2ccc(I)cc2F)c2c(=O)n(OC[C@H](O)CO)cnc21", "note": "[TPKI-16]", "values": [{"measurement": "potency estimated from few doses", "setting": "ADRBK1; CATDS: 0.13244009116627101", "value": 1780, "unit": "nM"}, {"measurement": "potency estimated from few doses", "setting": "ERBB3", "value": 1370, "unit": "nM"}, {"measurement": "potency estimated from few doses", "setting": "MAP2K1; CATDS: 0.50931897145829497", "value": 12.2, "unit": "nM"}, {"measurement": "potency estimated from few doses", "setting": "MAP2K2; CATDS: 0.45776902126379299", "value": 15, "unit": "nM"}, {"measurement": "potency estimated from few doses", "setting": "NQO2", "value": 677, "unit": "nM"}]}
